Test results published in PubChem BioAssay.
Active and inactive are the calls of the source.

Biological target: NADPH oxidase 4 (Homo sapiens) (UniProt Q9NPH5)
Test: compounds shifting NOX4 Amplex Red fluorescence – cell-based, HEK293-NOX4, tetracycline-induced, NOX inhibitor project, primary screen (AID 1160)
Conditions: HEK293-NOX4, Amplex Red H2O2 fluorescence, 45 min; higher = more signal, called active from +8 up or from −8 down

NADPH oxidase 4 (Homo sapiens), sequence (Q9NPH5 whole entry, looked up): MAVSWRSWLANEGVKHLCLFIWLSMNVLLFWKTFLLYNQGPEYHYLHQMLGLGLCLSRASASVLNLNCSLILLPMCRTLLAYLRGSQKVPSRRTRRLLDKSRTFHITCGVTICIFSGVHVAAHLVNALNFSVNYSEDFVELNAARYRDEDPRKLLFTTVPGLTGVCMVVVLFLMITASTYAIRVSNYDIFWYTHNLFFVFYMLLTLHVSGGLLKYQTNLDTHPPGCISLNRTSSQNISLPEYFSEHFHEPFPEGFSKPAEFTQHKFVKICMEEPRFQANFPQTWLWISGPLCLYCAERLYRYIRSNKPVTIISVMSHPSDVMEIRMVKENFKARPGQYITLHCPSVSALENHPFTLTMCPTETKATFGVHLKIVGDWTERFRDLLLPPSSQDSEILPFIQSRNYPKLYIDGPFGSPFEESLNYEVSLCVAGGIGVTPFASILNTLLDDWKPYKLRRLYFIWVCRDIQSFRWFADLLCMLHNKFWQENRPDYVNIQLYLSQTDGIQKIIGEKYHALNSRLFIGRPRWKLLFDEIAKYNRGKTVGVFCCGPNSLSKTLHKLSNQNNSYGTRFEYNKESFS

z-score, inactive:
O=C1C[C@]2(c3ccc([N+](=O)[O-])cc3)C(=O)N(Cc3ccccc3)c3cc(CO)ccc3[C@H]2N1CC12CC3CC(CC(C3)C1)C2 0.256, Cc1c(NC(=O)/C(C#N)=C/C=C/c2ccc(N(C)C)cc2)c(=O)n(-c2ccccc2)n1C -1.51, COCCOC(=O)N1C(=O)[C@@]2(c3ccccc31)[C@H](c1ccc(OCCO)cc1)N1[C@H](c3ccccc3)[C@H](c3ccccc3)OC(=O)[C@H]1[C@@H]2C(=O)Nc1nc2ccccc2s1 1.17, COCCCNC(=O)[C@@]1(Sc2ccc(C)cc2)CC(=O)N(Cc2cc(C(F)(F)F)cc(C(F)(F)F)c2)[C@@H]1c1ccc(CO)cc1 0.521, CCCC[C@@H]1C[C@H]1[C@@H](NC(=O)c1ccccc1)c1ccc(Cl)cc1 -0.505, CC(C)C(CO)N1C(=O)[C@]2(C)C3C(=O)OCCC/C=C\[C@H]3OC23C=CCN(c2ccc(Cl)cc2)C(=O)[C@@H]13 (stereo not given in full) 1.04, COC(=O)[C@@]1(Cc2ccc(OC)cc2)[C@H]2c3cc(C(=O)N4CCCC4)n(CCc4cc5ccccc5[nH]4)c3C[C@H]2CN1C(=O)c1ccccc1 0.319, CCCC[C@@H]1C[C@H]1[C@@H](NC(=O)c1cccnc1)c1ccc(-c2ccccc2)cc1 -1.52, [N-]=[N+]=Nc1ccccc1[C@@H]1OC(c2ccc(OCCCO)cc2)=N[C@]1(CCS(=O)(=O)c1ccccc1)C(=O)NCCN1CCOCC1 -0.729, C[C@@H](OCc1ccccc1)C1NC(=O)[C@@]23C(=O)N[C@@H](Cc4ccccc4)C2[C@H](C)[C@@]2(C)O[C@H]2C3/C=C/C/C=C\CNC(=O)CNC1=O (stereo not given in full) 1.32, C=C(CCCC)/C(=C/C[C@@H](OC(=O)c1ccncc1)c1cccc(OCCO)c1)c1cnc2ccccc2c1 -0.36, CC(=O)n1cc(C(O)C2C=CC3C(=O)N(c4ccccc4)C(=O)C3N2Nc2ccccc2)c2ccccc21 (stereo not given) -4.86, C=CCN1C(=O)[C@]2(CC=C)N=C(c3ccc(OCCCO)cc3)O[C@@H]2c2ccccc21 1.08, CCOC(=O)C[C@H]1[C@H](OC(=O)Cc2ccc3c(c2)OCO3)[C@@H](NC(=O)C2CCCCC2)c2cc(OCCCO)ccc2N1C(=O)c1ccc2ccccc2n1 0.214, O=C1O[C@@H](c2ccccc2)[C@@H](c2ccccc2)N2[C@@H](c3ccccc3OCCO)[C@]3(C(=O)Nc4ccc(C#CC5=CCCCC5)cc43)[C@@H](C(=O)NC[C@H](O)c3ccccc3)[C@H]12 1.1, O=C1OCC=C[C@H]2OC34C=CCN(Cn5nnc6ccccc65)C(=O)[C@H]3N(CCCCCCO)C(=O)[C@@H]4[C@@H]12 (stereo not given in full) -0.17, COCCCNC(=O)[C@]1(Cc2ccccc2N=[N+]=[N-])N=C(c2ccc(OCCCO)cc2)O[C@@H]1c1ccccc1N=[N+]=[N-] 0.567, CC(C)c1ccc(NN2C(C(O)c3ccco3)C=CC3C(=O)N(c4ccccc4)C(=O)C32)cc1 (stereo not given) -1.95, Cc1ccc(S[C@]2(C(=O)NCC(C)C)CC(=O)N(Cc3ccccc3Cl)[C@@H]2c2ccc(CO)cc2I)cc1 -0.402, C=CCC(OC(C)=O)[C@@H]1[C@@H](N(Cc2ccc(-c3ccccc3)cc2)C(=O)c2cccc3ccccc23)c2cc(OCCCO)ccc2N1C(=O)Cc1ccc2ccccc2c1 (stereo not given in full) -0.22, CC=CC(O)C1C=CC2C(=O)N(C)C(=O)C2N1Nc1ccc([N+](=O)[O-])cc1[N+](=O)[O-] (stereo not given) -1.05, CC(C)(C)OC(=O)CC[C@]1(C(=O)NCCN2CCOCC2)N=C(c2ccc(OCCCO)cc2)O[C@H]1c1ccccc1 1.54, CCCCC(=C=CC[C@@H](O)c1ccc(OCCO)cc1)C[C@@H](O)COCc1ccccc1 -0.61, COC(=O)[C@H](Cc1ccccc1)N1CC(/C=C/C2CC2)=C[C@@H]1[C@@H](O)Cc1ccccc1 0.058, COCCOC(=O)N1C(=O)[C@@]2(c3cc(C#CCC(C(=O)OC)C(=O)OC)ccc31)[C@H](c1ccc(OCCO)cc1)N1[C@H](c3ccccc3)[C@H](c3ccccc3)OC(=O)[C@H]1[C@@H]2C(=O)N1CCN(c2ncccn2)CC1 -1.13, CN(C)C(=O)[C@]1(CCC(=O)OC(C)(C)C)N=C(c2ccc(OCCCO)cc2)O[C@@H]1c1ccccc1 0.419, COCCOC(=O)N1C(=O)[C@@]2(c3cc(C#CC4(O)CCCCCC4)ccc31)[C@H](C(N)=O)[C@H]1C(=O)O[C@H](c3ccccc3)[C@H](c3ccccc3)N1[C@@H]2c1ccccc1OCCO 0.164, CC(CO)N1C(=O)[C@@H]2C3C(=O)OCCC/C=C\[C@H]3OC23C=CCN(Cn2nnc4ccccc42)C(=O)[C@@H]13 (stereo not given in full) 0.193, COC(=O)[C@@]1(Cc2ccc(OC)cc2)[C@H]2c3cc(C(=O)N(C)C)n(CCc4c[nH]c5ccc(O)cc45)c3C[C@H]2CN1C(=O)c1ccccc1 0.0624, O=c1cccc(-c2cccc(Cl)c2)o1 -1.92, O=C1O[C@H](c2ccccc2)[C@H](c2ccccc2)N2[C@H]1[C@@H](C(=O)O)[C@]1(C(=O)Nc3ccccc31)[C@H]2c1ccc(O)cc1 -0.697, COCCOC(=O)N1C(=O)[C@@]2(c3ccccc31)[C@H](C(=O)N1CCN(c3ncccn3)CC1)[C@H]1C(=O)O[C@H](c3ccccc3)[C@H](c3ccccc3)N1[C@@H]2c1ccc(OCCO)cc1 0.798, CCOC(=O)C1=C[C@@H](c2ccccc2)N(S(=O)(=O)c2ccc(C)cc2)[C@H]1c1cccc(Cl)c1 -0.143, O=C1c2ccccc2[C@](Cc2ccccc2I)(C(=O)NCCN2CCOCC2)[C@H](c2ccc(CO)cc2)N1Cc1ccccc1 0.91, O=C(O)[C@H]1C[C@H]2C(=O)N3CCC[C@H]3C(=O)N2[C@H]1c1cccc(OCCO)c1 -0.0548
